2 compounds from the supplement of paper PMC6522484 can be followed below.

Experiment [1] concerns DLD1. Nature of the experiment: cell viability (CellTiter-Glo) relative to plate median (fraction of plate median); higher = more viable cells. The note with it: 5 µM; treatment time 24 h; reporter: 7TFP. In outline:
(§1)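 Colorectal cancer cell lines stably carrying lentiviral TCF/Wnt firefly luciferase reporters (7TFP or TCF4/Wnt) were plated in 384-well plates and, 24 h later, given library compounds at a final 5 µM for 24 h. Firefly luciferase or CellTiterGlo luminescence was read on parallel plates with a Tecan F500 reader. Each well's signal was normalised to the plate median in webcellHTS2 (additive, without log transformation). Values are the mean of two independent replicates.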
On the technique in general: ATP-based viability assays read luminescence as a measure of living cells.

The next experiment concerns HCT116. The experiment is described as above. The note with it: 5 µM; treatment time 24 h; reporter: TCF4/Wnt. The essentials: as §1
The test system of experiment [2] is SW480. Described as above. As to conditions: 5 µM; treatment time 24 h; reporter: 7TFP. The essentials: as §1
Experiment [3] relates to DLD1. Nature of the experiment: TCF/Wnt firefly luciferase reporter signal relative to plate median (fraction of plate median); higher = higher Wnt reporter signal. The note with it: 5 µM; treatment time 24 h; reporter: 7TFP. The essentials: as §1
Experiment [4] concerns SW480. The experiment is described as above. The note with it: 5 µM; treatment time 24 h; reporter: 7TFP. In outline:
as §1

± gives the standard deviation of the averaged measurements.

Consider `OC[C@@H]1CCCN2CCCC[C@H]12`, for which the cell viability with DLD1 [1] was determined as 1.04 ± 0.014; with HCT116, 1 ± 0.053; in the experiment with SW480 [2] it was 0.995 ± 0.036. Further, the “TCF/Wnt firefly luciferase reporter signal” value in the experiment on DLD1 [3] stood at 0.898 ± 0.14; with SW480 [4] it was 0.964 ± 0.065.

Regarding `O=C1CC[C@@]2(O)[C@H]3Cc4ccc(O)c5c4[C@@]2(CCN3CC2CC2)[C@H]1O5`, the figures for the cell viability in the experiment on DLD1 [1], in the experiment on HCT116 and in the experiment on SW480 [2] were 1.02 ± 0.093, 0.914 ± 0.19 and 1.04 ± 0.035, respectively. For the same compound, the “TCF/Wnt firefly luciferase reporter signal” value in the experiment with DLD1 [3] came to 0.985 ± 0.12; with SW480 [4] it was 1.03 ± 0.028.
